Results filed as inconclusive are left out. Activity calls are given as the source filed them. Unless noted, the call rests on the fitted dose curve; in most records, active means well fitted curve in the direction sought with a large enough effect in the repeat runs; inconclusive means weak or mixed curves; inactive means no such curve, though single readings can be large; an effect the other way counts as inactive or inconclusive.
Legend:
[1] = qHTS assay to identify small molecule agonists of the estrogen receptor beta (ER-beta) signaling pathway - cell viability counter screen (AID 1259380); further: nearly all actives have a fitted effect of over 30% in size; further: potency means the concentration at half of the fitted maximal effect
Summary of the method: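 ER-beta-UAS-bla HEK293T cells in medium with 2% charcoal-stripped FBS, pre-incubated 6 hr, then treated 16 hr at 37C. Cytotoxicity read in the same wells by CellTiter-Glo luminescence after 30 min at room temperature.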

[2] = qHTS assay to identify small molecule antagonists of the estrogen receptor beta (ER-beta) signaling pathway - cell viability counter screen (AID 1259382); further: nearly all actives have a fitted effect of over 55% in size; further: potency means the concentration at half of the fitted maximal effect;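 on activity change, negative = cytotoxicity: HEK293T cells carrying ER-beta-UAS-bla reporter stimulated with estradiol; series mostly up to about 92 µM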
Summary of the method: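 ER-beta-UAS-bla HEK293T cells in 2% charcoal-stripped FBS medium, treated with compound plus 1 nM 17-beta-estradiol for 16 h at 37C. Viability read by CellTiter-Glo luminescence after 30 min at room temperature in the same wells.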

[3] = qHTS assay to identify small molecule agonists or antagonists of the thyroid stimulating hormone receptor (TSHR) signaling pathway - wild type cell line counter screen (AID 1259384; calls by dose curve)
Summary of the method: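 Wild-type Hek293 cells, 800/well, 18 h at 37C, then compound with Ro20-1724 for 30 min RT. cAMP by HTRF (cAMP-d2/anti-cAMP cryptate), 1 h RT, fluorescence read. 15 concentrations, triplicates.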

[4] = molecular target: Thyrotropin receptor (Homo sapiens) (UniProt P16473); experiment: qHTS assay to identify small molecule antagonists of the thyroid stimulating hormone receptor (TSHR) signaling pathway (AID 1259385; calls by dose curve; further: nearly all actives have a fitted effect of over 20% in size; further: potency means the concentration at half of the fitted maximal effect)
Summary of the method: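 TSHR-HEK293 cells (800/well) plated 18 h, then compounds with Ro20-1724 and TSH at 1.5 ng/mL final, 30 min at room temperature. cAMP quantified by HTRF (cAMP-d2/anti-cAMP-cryptate, 1 h); 15 concentrations in triplicate.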

[5] = qHTS assay to identify small molecule agonists of the estrogen receptor alpha (ER-alpha) signaling pathway in the presence of an antagonist - cell viability counter screen (AID 1259386);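 further: series mostly up to about 92 µM; cells exposed to compounds for 22 h at 37 °C before the viability read; nearly all actives have a fitted effect of over 30% in size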
Summary of the method: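 Cell viability in VM7Luc4E2 cells (endogenous full-length ER-alpha) measured by CellTiter-Fluor fluorescence in the same wells as the luciferase screen. Cells pre-cultured 5 days in charcoal-stripped serum, then treated 22 h with compounds at 15 concentrations plus 10.0nM ICI-182,780.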

[6] = molecular target: Progesterone receptor (Homo sapiens) (UniProt P06401); experiment: qHTS assay to identify small molecule agonists of the progesterone receptor (PR) signaling pathway (AID 1346784; calls by dose curve; further: nearly all actives have a fitted effect of over 30% in size)
Summary of the method: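 Seed PR-UAS-bla HEK 293T cells (2% charcoal-stripped FBS), incubate 6 hr at 37C; add compounds in DMSO, 16 hr at 37C; add LiveBLAzer B/G substrate, 2 hr RT; read fluorescence intensity.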

[7] = molecular target: Progesterone receptor (Homo sapiens) (UniProt P06401); experiment: qHTS assay to identify small molecule antagonists of the progesterone receptor (PR) signaling pathway (AID 1346795; active means well fitted inhibition curve with a large enough effect in the signal ratio in the repeat runs, not every such curve was filed as active; the % refers to the signal ratio)
Summary of the method: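 Screening used a GripTite HEK293T line with PR-responsive UAS-beta-lactamase. Cells were challenged with compound in the presence of 1 nM R5020 final for 16 hr at 37C; B/G FRET substrate, 2 hr room temperature, fluorescence.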

[8] = qHTS assay to identify small molecule antagonists of the progesterone receptor (PR) signaling pathway - cell viability counter screen (AID 1346798); further: nearly all actives have a fitted effect of over 50% in size; further: potency means the concentration at half of the fitted maximal effect; on activity change, negative = cytotoxicity: series mostly up to about 92 µM
Summary of the method: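 Measures cytotoxicity in parallel with the PR antagonist reporter read: HEK293T PR-UAS-bla cells get compound and R5020 for 16 hr, and remaining viable cells are quantified by CellTiter-Glo luminescence.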

[9] = qHTS assay to identify small molecule agonists of the progesterone receptor (PR) signaling pathway - cell viability counter screen (AID 1346799; calls by dose curve; further: nearly all actives have a fitted effect of over 45% in size; further: potency means the concentration at half of the fitted maximal effect)
Summary of the method: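 Using the same plates as the PR reporter screen, HEK293T PR-UAS-bla cells received compounds for 16 hr at 37C and were then lysed with CellTiter-Glo; luminescence was read 30 min later at room temperature.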

[10] = qHTS assay to identify small molecule antagonists of the TGF-beta/Smad signaling pathway - cell viability counter screen (AID 1346824); further: nearly all actives have a fitted effect of over 50% in size; further: potency means the concentration at half of the fitted maximal effect
Summary of the method: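 SBE-bla HEK 293T cells, incubated overnight, then compound plus 0.25 ng/mL TGF-beta1 (stock added) for 5 hr at 37 C. Viability was read in the same wells by CellTiter-Glo luminescence after 30 min at room temperature.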

[11] = qHTS assay to identify small molecule agonists of the TGF-beta/Smad signaling pathway - cell viability counter screen (AID 1346829); further: nearly all actives have a fitted effect of over 45% in size; further: potency means the concentration at half of the fitted maximal effect; on activity change, negative = cytotoxicity: top concentration of the series differs between compounds
Summary of the method: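 Same-well cytotoxicity: CellTiter-Glo added after the 2 hr room-temperature beta-lactamase substrate step, luminescence measured 30 min later; cells had 5 hr of compound at 37 C.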

[12] = qHTS assay to identify small molecule agonists of the TGF-beta/Smad signaling pathway (AID 1346859; active means well fitted activation curve with a large enough effect in the signal ratio in the repeat runs, not every such curve was filed as active; the % refers to the signal ratio; further: series mostly up to about 77 µM)
Summary of the method: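 Beta-lactamase reporter activity downstream of Smad binding elements was measured in stably transfected HEK 293T cells; compounds were incubated for 5 hr, substrate for 2 hr at room temperature.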

[13] = molecular target: Thyrotropin-releasing hormone receptor (Homo sapiens) (UniProt P34981); experiment: qHTS assay to identify small molecule antagonists of the thyrotropin-releasing hormone receptor (TRHR) signaling pathway (AID 1346877; active means well fitted inhibition curve with a large enough effect in the repeat runs, not every such curve was filed as active; further: series mostly up to about 51 µM)
Summary of the method: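 TRHR-expressing HEK293 cells loaded with calcium dye for 2 h at 37 C; compounds pre-incubated 5 min at room temperature before TRH challenge at 1 nM final. Intracellular calcium fluorescence read kinetically for 3 min; 15 concentrations in triplicate.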

[14] = molecular target: Thyrotropin-releasing hormone receptor (Homo sapiens) (UniProt P34981); experiment: qHTS assay to identify small molecule agonists of the thyrotropin-releasing hormone receptor (TRHR) signaling pathway (AID 1346891; calls by dose curve; further: series mostly up to about 58 µM)
Summary of the method: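 Overnight-plated (18 h, 37 °C, 5% CO2) TRHR-Hek293 cells; 2 h calcium dye at 37 °C; compound in DMSO; 3-min kinetic fluorescence read.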

[15] = Human pregnane X receptor (PXR) small molecule agonists, qHTS cell viability counter screen (AID 1346977); further: nearly all actives have a fitted effect of over 50% in size; further: potency means the concentration at half of the fitted maximal effect
Summary of the method: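 After a 5hr pre-incubation, PXR-Luc HepG2 cells received compounds plus positive control in DMSO and were kept 24hr at 37C. Cell viability was quantified by fluorescence from CellTiter-Fluor added for the final hour.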

[16] = Caspase-3/7 induction in HepG2 cells by small molecules, qHTS assay (AID 1346978); further: nearly all actives have a fitted effect of over 15% in size; further: potency means the concentration at half of the fitted maximal effect
Summary of the method: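 Wild-type HepG2 cells, 2,000/well, settled 5 hr at 37 C and 5% CO2, then compound-treated for 17 hr; caspase-3/7 activity read by luminescent Caspase-Glo 3/7 after 30 min at room temperature.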

[17] = Caspase-3/7 induction in CHO-K1 cells by small molecules, qHTS cell viability counter screen (AID 1346979); further: nearly all actives have a fitted effect of over 35% in size; further: potency means the concentration at half of the fitted maximal effect
Summary of the method: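 Multiplexed with Caspase-Glo 3/7 in CHO-K1 cells, this counter screen added CellTiter-Fluor after 16hr of compound exposure and recorded fluorescence 1hr later.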

[18] = Caspase-3/7 induction in CHO-K1 cells by small molecules, qHTS assay (AID 1346980); further: nearly all actives have a fitted effect of over 15% in size; further: potency means the concentration at half of the fitted maximal effect
Summary of the method: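 Wild-type CHO-K1 cells exposed to compounds for 17hr at 37 C, 5% CO2. Caspase-3/7 activity then measured by Caspase-Glo 3/7 luminescence after 30min at room temperature.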

[19] = molecular target: Estrogen receptor (Homo sapiens) (UniProt P03372); experiment: qHTS assay to identify small molecule agonists of the estrogen receptor alpha (ER-alpha) signaling pathway in the presence of an antagonist (AID 1259383; calls by dose curve; further: top concentration of the series differs between compounds; nearly all actives have a fitted effect of over 15% in size)
Summary of the method: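 VM7Luc4E2 cells express endogenous full-length ER-alpha with an ERE-luciferase reporter and were hormone-deprived for 5 days. Compounds at 15 concentrations were added with 10.0nM ICI-182,780 for 22hr at 37C. Luminescence was read with ONE-Glo.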

[20] = molecular target: Androgen receptor (Homo sapiens) (UniProt P10275); experiment: qHTS assay to identify small molecule agonists of the androgen receptor (AR) signaling pathway in the presence of an antagonist (AID 1259381; calls by dose curve; further: nearly all actives have a fitted effect of over 15% in size)
Summary of the method: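 MDA-kb2 cells carrying MMTV-luciferase (AR/GR responsive), 3,000 cells/well, co-treated with 3.0 uM nilutamide final. Compounds at 15 concentrations, 16 hr at 37C without CO2. Luciferase luminescence read after 30 min with ONE-Glo.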
On the % scale 0 is the no-effect control and ±100 the full control effect.

Chain of Thyrotropin-releasing hormone receptor (Homo sapiens) (P34981 whole entry, looked up): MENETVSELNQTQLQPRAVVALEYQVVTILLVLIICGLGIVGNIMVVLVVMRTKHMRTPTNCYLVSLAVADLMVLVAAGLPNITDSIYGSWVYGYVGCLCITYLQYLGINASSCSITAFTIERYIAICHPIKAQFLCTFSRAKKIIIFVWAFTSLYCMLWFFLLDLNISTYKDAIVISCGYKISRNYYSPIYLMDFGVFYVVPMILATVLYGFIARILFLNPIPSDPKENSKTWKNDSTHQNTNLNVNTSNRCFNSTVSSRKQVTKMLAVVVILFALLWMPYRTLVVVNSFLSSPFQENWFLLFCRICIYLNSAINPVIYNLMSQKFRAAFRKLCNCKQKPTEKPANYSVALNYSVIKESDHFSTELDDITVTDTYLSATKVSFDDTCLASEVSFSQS
Chain of Progesterone receptor (Homo sapiens) (P06401 whole entry, looked up): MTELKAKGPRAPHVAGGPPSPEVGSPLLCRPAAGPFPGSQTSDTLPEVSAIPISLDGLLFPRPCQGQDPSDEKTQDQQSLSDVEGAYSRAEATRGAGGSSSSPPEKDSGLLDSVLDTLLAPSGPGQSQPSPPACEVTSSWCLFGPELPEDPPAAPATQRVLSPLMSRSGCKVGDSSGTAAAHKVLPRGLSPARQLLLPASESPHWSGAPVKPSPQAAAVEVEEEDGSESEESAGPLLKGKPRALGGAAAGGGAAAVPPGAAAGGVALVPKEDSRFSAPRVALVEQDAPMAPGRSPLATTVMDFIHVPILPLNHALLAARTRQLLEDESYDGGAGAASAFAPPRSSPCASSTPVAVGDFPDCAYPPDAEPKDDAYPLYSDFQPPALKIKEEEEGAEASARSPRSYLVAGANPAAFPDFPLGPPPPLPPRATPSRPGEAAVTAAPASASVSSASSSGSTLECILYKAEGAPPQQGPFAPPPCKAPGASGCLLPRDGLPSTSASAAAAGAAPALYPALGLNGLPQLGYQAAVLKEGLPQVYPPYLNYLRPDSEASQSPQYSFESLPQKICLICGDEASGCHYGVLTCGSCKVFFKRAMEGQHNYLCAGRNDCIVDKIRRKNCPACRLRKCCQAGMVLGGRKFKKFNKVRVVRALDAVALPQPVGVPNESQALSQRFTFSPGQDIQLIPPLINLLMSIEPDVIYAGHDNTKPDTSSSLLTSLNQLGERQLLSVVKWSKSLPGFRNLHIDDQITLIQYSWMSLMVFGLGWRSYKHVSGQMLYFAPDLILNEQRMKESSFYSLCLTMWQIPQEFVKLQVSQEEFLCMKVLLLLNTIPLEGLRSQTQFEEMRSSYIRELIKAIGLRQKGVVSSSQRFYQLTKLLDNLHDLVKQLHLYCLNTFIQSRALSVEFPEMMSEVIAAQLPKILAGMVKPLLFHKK
Chain of Thyrotropin receptor (Homo sapiens) (P16473 whole entry, looked up): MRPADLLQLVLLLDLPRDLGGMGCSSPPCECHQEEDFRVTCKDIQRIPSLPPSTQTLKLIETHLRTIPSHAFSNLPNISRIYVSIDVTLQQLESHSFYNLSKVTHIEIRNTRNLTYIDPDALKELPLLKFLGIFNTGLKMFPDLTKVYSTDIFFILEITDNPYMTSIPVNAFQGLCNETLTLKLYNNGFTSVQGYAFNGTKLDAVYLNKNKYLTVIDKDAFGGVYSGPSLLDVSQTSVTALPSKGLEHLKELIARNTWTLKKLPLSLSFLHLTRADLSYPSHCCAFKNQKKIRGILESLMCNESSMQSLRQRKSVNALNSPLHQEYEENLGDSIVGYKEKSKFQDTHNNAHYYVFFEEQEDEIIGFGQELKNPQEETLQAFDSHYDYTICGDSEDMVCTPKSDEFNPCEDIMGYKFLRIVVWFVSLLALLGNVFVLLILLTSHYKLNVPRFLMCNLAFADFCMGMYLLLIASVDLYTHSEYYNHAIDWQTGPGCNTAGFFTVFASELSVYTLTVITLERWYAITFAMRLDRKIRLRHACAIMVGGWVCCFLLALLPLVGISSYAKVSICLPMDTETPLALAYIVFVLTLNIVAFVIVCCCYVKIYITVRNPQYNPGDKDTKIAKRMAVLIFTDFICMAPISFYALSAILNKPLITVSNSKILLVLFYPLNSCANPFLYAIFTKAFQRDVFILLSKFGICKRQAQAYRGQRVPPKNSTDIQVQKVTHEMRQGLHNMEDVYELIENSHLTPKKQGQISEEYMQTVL
Chain of Estrogen receptor (Homo sapiens) (P03372 whole entry, looked up): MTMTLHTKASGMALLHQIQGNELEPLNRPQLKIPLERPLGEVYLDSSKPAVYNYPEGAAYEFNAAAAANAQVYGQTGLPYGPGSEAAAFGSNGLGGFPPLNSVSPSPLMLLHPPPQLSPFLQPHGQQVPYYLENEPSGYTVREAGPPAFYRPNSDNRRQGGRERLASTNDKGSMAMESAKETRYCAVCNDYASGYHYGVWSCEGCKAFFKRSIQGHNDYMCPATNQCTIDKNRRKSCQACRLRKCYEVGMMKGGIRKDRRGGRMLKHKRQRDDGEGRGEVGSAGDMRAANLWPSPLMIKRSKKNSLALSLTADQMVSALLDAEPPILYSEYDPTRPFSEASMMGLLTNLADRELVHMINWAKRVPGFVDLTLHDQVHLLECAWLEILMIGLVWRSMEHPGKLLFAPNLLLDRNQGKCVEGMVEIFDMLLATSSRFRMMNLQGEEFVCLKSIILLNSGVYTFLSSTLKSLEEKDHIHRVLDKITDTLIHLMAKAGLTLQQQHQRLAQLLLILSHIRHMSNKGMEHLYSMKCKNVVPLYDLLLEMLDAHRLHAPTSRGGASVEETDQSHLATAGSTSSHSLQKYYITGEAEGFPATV
Chain of Androgen receptor (Homo sapiens) (P10275 whole entry, looked up): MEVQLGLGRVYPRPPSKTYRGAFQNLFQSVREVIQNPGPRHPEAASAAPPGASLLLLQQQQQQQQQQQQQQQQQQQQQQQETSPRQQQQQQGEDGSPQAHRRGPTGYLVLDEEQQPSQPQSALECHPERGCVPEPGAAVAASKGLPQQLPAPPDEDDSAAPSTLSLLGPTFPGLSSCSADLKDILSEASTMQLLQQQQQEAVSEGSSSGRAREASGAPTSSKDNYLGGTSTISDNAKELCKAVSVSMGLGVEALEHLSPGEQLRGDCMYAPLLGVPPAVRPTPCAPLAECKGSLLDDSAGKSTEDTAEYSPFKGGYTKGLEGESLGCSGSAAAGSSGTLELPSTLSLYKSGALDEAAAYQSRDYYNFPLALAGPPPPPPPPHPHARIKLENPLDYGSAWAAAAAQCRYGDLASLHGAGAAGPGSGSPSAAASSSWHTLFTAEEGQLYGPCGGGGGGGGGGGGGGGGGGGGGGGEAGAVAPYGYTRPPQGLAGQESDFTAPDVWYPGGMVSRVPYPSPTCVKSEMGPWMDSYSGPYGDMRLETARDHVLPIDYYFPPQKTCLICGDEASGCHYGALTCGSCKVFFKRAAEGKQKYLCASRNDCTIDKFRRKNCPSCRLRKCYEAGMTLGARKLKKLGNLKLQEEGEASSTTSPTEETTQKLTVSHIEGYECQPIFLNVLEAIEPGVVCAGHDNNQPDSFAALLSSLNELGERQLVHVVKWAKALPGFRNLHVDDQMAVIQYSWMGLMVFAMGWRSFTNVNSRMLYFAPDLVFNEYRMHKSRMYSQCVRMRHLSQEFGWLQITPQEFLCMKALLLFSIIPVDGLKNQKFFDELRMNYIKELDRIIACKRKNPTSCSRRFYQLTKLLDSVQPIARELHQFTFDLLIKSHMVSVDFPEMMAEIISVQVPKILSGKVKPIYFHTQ

NCc1ccco1
inactive: Potency [1] | Potency [2] | Potency [3] | Potency [4] | Potency [5] | outcome [6] | Potency [7] | Potency [8] | Potency [9] | Potency [10] | Potency [11] | outcome [12] | Potency [13] | Potency [14] | Potency [15] | Potency [16] | Potency [17] | Potency [18]

C=CC(=O)O[C@H]1C[C@@H]2CC[C@@]1(C)C2(C)C
inactive: Potency [1] | Potency [2] | Potency [19] | Potency [5] | outcome [6] | Potency [8] | Potency [10] | Potency [11] | outcome [12] | Potency [13] | Potency [14] | Potency [15] | Potency [16] | Potency [17] | Potency [18]

[Cl][Eu]([Cl])[Cl]
inactive: Potency [1] | Potency [2] | Potency [19] | Potency [5] | outcome [6] | Potency [8] | Potency [9] | Potency [10] | outcome [12] | Potency [13] | Potency [14] | Potency [15] | Potency [16] | Potency [17] | Potency [18]

Oc1ccc(C2(c3ccc(O)c(C4CCCCC4)c3)CCCCC2)cc1C1CCCCC1
active: Potency [1] 19.3 µM | Potency [2] 27.3 µM | Potency [8] 43.3 µM | Potency [9] 27.3 µM | Potency [10] 43.6 µM | Potency [11] 49 µM | Potency [15] 19.3 µM | Potency [16] 24.3 µM | Potency [17] 13.7 µM | Potency [18] 13.7 µM
inactive: Potency [19] | Potency [3] | Potency [14]

CCCCCCCCCCCCS(=O)(=O)Cl
inactive: activation [20] 1.48% [at 19 µM] | cAMP activity change [3] 2.12% [at 18.9 µM, stronger effect = higher value] | activity change, negative = inhibition [4] -1.01% [at 19 µM] | activation [6] -0.481% [at 19 µM] | activity change, negative = inhibition [7] -1.09% [at 18.9 µM] | activity change, negative = cytotoxicity [8] -16% [at 18.9 µM] | activity change, negative = cytotoxicity [9] -21.2% [at 19 µM] | viability change, negative = cytotoxic [10] -0.792% [at 15.8 µM] | activity change, negative = cytotoxicity [11] 19.7% [at 15.8 µM] | activation [12] 8.04% [at 15.8 µM] | activity, negative = inhibition [13] -4.31% [at 10.5 µM] | activation [14] 0.0016% [at 11.8 µM] | activity change, negative = cytotoxicity [15] 2.87% [at 19 µM] | caspase activation [16] -0.157% [at 19 µM] | activity change, negative = cytotoxicity [17] 5.87% [at 19 µM] | caspase-3/7 activation [18] -1.07% [at 19 µM]
active: Potency [1] 14.6 µM

CN1CCN(CCCN2c3ccccc3Sc3ccc(Cl)cc32)CC1
inactive: Potency [19] | Potency [3] | Potency [5] | outcome [6] | Potency [10] | Potency [11] | outcome [12] | Potency [16] | Potency [18]
active: Potency [1] 21.1 µM | Potency [2] 13.3 µM | Potency [4] 26.6 µM | Potency [8] 21.1 µM

Nc1cc([N+](=O)[O-])cc(Cl)c1O
inactive: Potency [1] | Potency [2] | Potency [19] | outcome [6] | Potency [7] | Potency [8] | Potency [9] | Potency [10] | Potency [11] | outcome [12] | Potency [14] | Potency [16] | Potency [18]
